PubChem BioAssay (NCI)
The panel holds about 83,000 compounds, 20% with a hit somewhere; the sample as a whole holds those more often.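 Growth was measured after 48 h exposure to one concentration of compound in 96-well plates. Values under 10 count as active.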 Activity calls are given as the source filed them.

How the values were obtained:
Test in all cases: NCI-60 one-dose screen, 48 h (100 = growth as untreated, 0 = no growth, -100 = all killed)
HCT-15 colon = conditions: 10 µM
HT29 colon = conditions: 10 µM
SNB-75 CNS = conditions: 10 µM
SNB-19 CNS = conditions: 10 µM
U251 CNS = conditions: 10 µM
PC-3 prostate = conditions: 10 µM
SK-MEL-5 melanoma = conditions: 10 µM
UACC-62 melanoma = conditions: 10 µM unless noted
LOX IMVI melanoma = conditions: 10 µM
SK-MEL-28 melanoma = conditions: 10 µM

Measured: growth

O=C(O)CCCc1ccccc1
inactive: HCT-15 colon 101% | HT29 colon 109% | SNB-75 CNS 99.9% | SNB-19 CNS 105% | U251 CNS 95.3% | PC-3 prostate 99.3% | SK-MEL-5 melanoma 108% | UACC-62 melanoma 108% | LOX IMVI melanoma 102% | SK-MEL-28 melanoma 111%

COCCOCCCl
inactive: HCT-15 colon 99.3% | HT29 colon 105% | SNB-75 CNS 95.9% | SNB-19 CNS 103% | U251 CNS 105% | PC-3 prostate 84.5% | SK-MEL-5 melanoma 92.1% | UACC-62 melanoma 104% | LOX IMVI melanoma 98.5% | SK-MEL-28 melanoma 114%

COCCCC/C(=N\OCCN)c1ccc(C(F)(F)F)cc1
inactive: HCT-15 colon 103% | HT29 colon 96% | SNB-75 CNS 79.9% | SNB-19 CNS 100% | U251 CNS 97.4% | PC-3 prostate 79.8% | SK-MEL-5 melanoma 99.6% | UACC-62 melanoma 97.5% | LOX IMVI melanoma 94.8% | SK-MEL-28 melanoma 117%

COc1cccc(O)c1O
inactive: HCT-15 colon 38.4% | HT29 colon 104% | SNB-75 CNS 56.3% | SNB-19 CNS 65.1% | U251 CNS 65.1% | PC-3 prostate 79.5% | SK-MEL-5 melanoma 55.9% | UACC-62 melanoma 45.5% | LOX IMVI melanoma 53.7% | SK-MEL-28 melanoma 74.1%

O=P(O)(O)OCC(O)CO (stereo unspecified)
inactive: HCT-15 colon 104% | HT29 colon 101% | SNB-75 CNS 84% | SNB-19 CNS 104% | U251 CNS 94% | PC-3 prostate 96.7% | SK-MEL-5 melanoma 102% | UACC-62 melanoma 108% | SK-MEL-28 melanoma 98.2%

Cc1cc(C)c(N)c(S(=O)(=O)O)c1
inactive: HCT-15 colon 100% | HT29 colon 103% | SNB-75 CNS 101% | SNB-19 CNS 96.5% | U251 CNS 98.2% | PC-3 prostate 96.6% | SK-MEL-5 melanoma 98.7% | UACC-62 melanoma 93.1% | LOX IMVI melanoma 93.9% | SK-MEL-28 melanoma 132%

C#CC(C(C)C)N(CCO)CCCC (stereo unspecified)
inactive: HCT-15 colon 94.9% | HT29 colon 117% | SNB-75 CNS 83.6% | SNB-19 CNS 107% | U251 CNS 97.7% | PC-3 prostate 94.7% | SK-MEL-5 melanoma 100% | UACC-62 melanoma 107% | LOX IMVI melanoma 107% | SK-MEL-28 melanoma 101%

CCC/C=C(/C(C)=O)C(=O)OCC
inactive: HCT-15 colon 109% | HT29 colon 111% | SNB-75 CNS 89.2% | SNB-19 CNS 94.8% | U251 CNS 103% | PC-3 prostate 88.5% | SK-MEL-5 melanoma 112% | UACC-62 melanoma 95.1% | LOX IMVI melanoma 102% | SK-MEL-28 melanoma 122%

Cc1ccc(C(O)C2CC2)cc1 (stereo unspecified)
inactive: HCT-15 colon 97.7% | HT29 colon 104% | SNB-75 CNS 88.9% | SNB-19 CNS 96.7% | U251 CNS 100% | PC-3 prostate 94.5% | SK-MEL-5 melanoma 103% | UACC-62 melanoma 98.8% | SK-MEL-28 melanoma 106%

N#CSc1cc(S(N)(=O)=O)ccc1N
inactive: HCT-15 colon 108% | HT29 colon 101% | SNB-75 CNS 85.5% | SNB-19 CNS 102% | U251 CNS 101% | PC-3 prostate 109% | SK-MEL-5 melanoma 101% | UACC-62 melanoma 104% | LOX IMVI melanoma 99.9% | SK-MEL-28 melanoma 102%

CC1CC(O)C2C3(C)CCCC2(COC3=O)C12CCC1(CCOC1=O)O2 (stereo unspecified)
inactive: HCT-15 colon 102% | HT29 colon 109% | SNB-75 CNS 96.4% | SNB-19 CNS 108% | U251 CNS 102% | PC-3 prostate 94% | SK-MEL-5 melanoma 111% | UACC-62 melanoma 114% | LOX IMVI melanoma 107% | SK-MEL-28 melanoma 111%

O=C(O)CSCSCC(=O)O
inactive: HCT-15 colon 98.7% | HT29 colon 107% | SNB-75 CNS 77.2% | SNB-19 CNS 96.6% | U251 CNS 94.3% | PC-3 prostate 103% | SK-MEL-5 melanoma 103% | UACC-62 melanoma 100% | SK-MEL-28 melanoma 97.8%

CCOC(=O)c1coc(C(=O)OCC)c1C(=O)OCC
inactive: HCT-15 colon 105% | HT29 colon 124% | SNB-75 CNS 92.3% | SNB-19 CNS 112% | U251 CNS 102% | PC-3 prostate 122% | SK-MEL-5 melanoma 108% | UACC-62 melanoma 112% | LOX IMVI melanoma 108% | SK-MEL-28 melanoma 117%

Nc1ccc(C(=O)c2ccc(N)c(Br)c2)cc1Br
inactive: HCT-15 colon 18% | SNB-19 CNS 33.4% | U251 CNS 18.2% | PC-3 prostate 22.4% | UACC-62 melanoma 28.7% | LOX IMVI melanoma 12.9% | SK-MEL-28 melanoma 45%
active: HT29 colon -14.2% | SNB-75 CNS -5.35% | SK-MEL-5 melanoma 8.91%

CCCCCCCO
inactive: HCT-15 colon 95.6% | HT29 colon 132% | SNB-75 CNS 106% | SNB-19 CNS 102% | U251 CNS 97.8% | PC-3 prostate 105% | SK-MEL-5 melanoma 99.2% | UACC-62 melanoma 97.7% | LOX IMVI melanoma 99.8% | SK-MEL-28 melanoma 98.3%

O=[N+]([O-])c1ccc(N=Nc2ccccc2)cc1
inactive: HCT-15 colon 100% | HT29 colon 92.2% | SNB-75 CNS 88.5% | SNB-19 CNS 96.7% | U251 CNS 90.5% | PC-3 prostate 83.5% | SK-MEL-5 melanoma 99% | UACC-62 melanoma 91.4% | SK-MEL-28 melanoma 99.3%
